# Pf growth 48h – Primary qHTS for delayed death inhibitors of the malarial parasite plastid, 48 hour incubation; P. falciparum luciferase growth in erythrocytes, 48 h; Potency, µM (highest dose often 28.7 µM), for the others: top-dose activity change, negative = inhibition, usual class: inhibitors; hit rate 5.9% among 310,000; AID 504832, 2011; active = well fitted inhibition curve with a large enough effect; inconclusive = small, poorly fitted or top-dose-only effect, or another doubt; inactive = no such curve, though single readings can be large or run the other way; note: % is set by controls: 0 for no effect and ±100 for the full control effect
#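 Compounds are pin-transferred into medium, infected erythrocytes (2% hematocrit, 0.1% parasitemia final) are added, and plates sit one parasite generation at 37 C in 5% CO2. Detection reagent is then added and luminescence measured.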
# NS1 inh – qHTS Assay for Inhibitors of Influenza NS1 Protein Function | Potency, µM (top dose mostly 46.1 µM), for inactives: at the top dose activity, positive = more growth | hit rate 0.4% among 270,000; note: actives are rising curves; nearly all actives have a fitted effect of over 50% in size
#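 Read-out: OD600 growth recovery of NS1-expressing budding yeast. Cells grown overnight at 30C in -URA glucose medium, washed, resuspended and diluted 1:100 in 2% galactose assay medium, pH 6.0. Same strain lacking NS1 served as positive control.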
# SARS PLP yeast – qHTS of Yeast-based Assay for SARS-CoV PLP; Potency, µM (titrated, usually from 32.9 µM), for the others: at the top dose activity, positive = growth rescue, usual class: activators; hit rate 0.19% among 330,000; AID 485353, 2010; S. cerevisiae expressing SARS-CoV PLpro, growth rescue; note: 0% is about no effect; nearly all actives have a fitted effect of over 55% in size
# Pf growth 96h – Primary qHTS for delayed death inhibitors of the malarial parasite plastid, 96 hour incubation | P. falciparum luciferase reporter growth, 96 h | Potency, µM (highest dose often 28.7 µM), for inactives: at the top dose activity change, negative = inhibition, hits mostly inhibitors | hit rate 6.9% among 320,000; active = well fitted inhibition curve with a large enough effect; inconclusive = small, poorly fitted or top-dose-only effect, or another doubt; inactive = no such curve, though single readings can be large or run the other way; note: % is set by controls: 0 for no effect and ±100 for the full control effect
#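 Delayed-death screen, second-generation endpoint: infected erythrocytes, 2% hematocrit, 0.05% parasitemia final; 96 hours at 37 C, 5% CO2; luciferase detection reagent; luminescence decrease equals reduced growth.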
# The depositor's hits bear a star; ? = inconclusive; . = not tested or not shown; [ ] = remark or other dose. The list is not random: actives were taken first. Their share in the collection is about 10%. Unless noted, calls come from the whole dose curve. Potency is the fitted concentration of half-maximal effect.
SMILES,Pf growth 48h,NS1 inh,SARS PLP yeast,Pf growth 96h
COCCNC(=O)c1onc(CCl)c1C(=O)OC,-11.1%,3.0%,-7.8%,?
Cc1cccc(C)c1NC(=O)COc1ccc2c(C)c(Cc3ccccc3)c(=O)oc2c1C,-27.2%,-2.8%,-12.0%,19.9%
N/C(CCS(=O)(=O)c1ccc(Cl)cc1)=N\OC(=O)c1ccccc1C(F)(F)F,3.7µM*,-2.4%,-1.7%,9.28µM*
CCCCn1c2ccc(F)cc2c2nnc(SCCN3CCOCC3)nc21,?,1.2%,-1.1%,2.62µM*
COC(=O)c1cc(C(=O)NCc2ccc3c(c2)OCO3)cc([N+](=O)[O-])c1,0.0%,-14.5%,2.7%,?
CCSCCOC(=O)C1=C(C)NC(=O)NC1c1ccc2c(c1)OCO2 (configuration not stated),.,3.9%,21.7%,-0.3%
Cc1ccc(C(=O)NC(=S)NCc2ccco2)cc1,52.6%,.,14.7%,?
CNNC(=S)Nc1cccc(C(F)(F)F)c1,4.15µM*,5.1%,-0.8%,?
NC(=O)c1cc(S(=O)(=O)N2CCOCC2)cs1,5.9%,-0.2%,0.6%,?
O=c1c2ccccc2nc(SCc2cccc(F)c2)n1-c1cccc(S(=O)(=O)N2CCCC2)c1,?,22.5%,-3.7%,6.57µM*
O=[N+]([O-])c1ccc2nc(CCCc3nc4ccc([N+](=O)[O-])cc4[nH]3)[nH]c2c1,-26.2%,-0.5%,-0.7%,52.1%
Cc1ccc(C(=O)N2CCN(c3cc4c(cc3[N+](=O)[O-])n(C)c(=O)n4C)CC2)cc1,-7.7%,-3.3%,8.91µM*,?
CC1Cc2ccccc2N1C(=O)c1cccnc1 (configuration not stated),-3.2%,?,-2.2%,.
CC12CCC(c3nnc(SCC(=O)Nc4cccc5ccccc45)nc31)C2(C)C (configuration not stated),-7.4%,-21.4%,2.1%,?
Cc1ccc(-c2csc(NC(=O)c3ccc(S(=O)(=O)N4CCc5ccccc54)cc3)n2)cc1,10.4µM*,7.2%,1.8%,13.1µM*
CN(C)CCN(C)Cc1c2ccccc2c(CN(C)CCN(C)C)c2ccccc12,6.57µM*,-36.4%,2.0%,1.65µM*
COc1cc2c(cc1OC)[C@H](C)N(C(=O)NCc1ccccc1)CC2,.,-7.8%,0.3%,-18.2%
Cc1cc2cc(CN(CCCN3CCOCC3)C(=O)NC3CCCCC3)c(=O)[nH]c2cc1C,4.65µM*,-6.1%,-0.6%,240.2%
Cc1cccc2c1-c1sc(C(=O)Nc3nccs3)cc1CO2,.,1.5%,-19.0%,8.28µM*
COc1ccc(CN(CCc2ccccc2)Cc2ccccc2)cc1OC,8.28µM*,-0.5%,0.9%,?
COc1ccc(/C=C/C(=O)OCCC(C)C)cc1,23.9%,.,.,13.5µM*
O=C(CSc1nnnn1-c1cccc(Cl)c1)Nc1ccc2c(c1)CCC2,3.8%,1.1%,11.3%,1.85µM*
CCOC(=O)C1CCN(S(=O)(=O)c2ccc(OC)c(OC)c2)CC1,.,0.5%,0.2%,3.5%
O=C(NCc1ccc2c(c1)OCO2)C(=O)NCC1OCCCN1S(=O)(=O)c1ccc(F)cc1 (configuration not stated),9.9%,-0.7%,-1.9%,?
CC(C)CCNS(=O)(=O)c1cc2c3c(c1)CCN3C(=O)CC2,5.7%,1.2%,-0.5%,-3.6%
SMILES,Pf growth 48h,NS1 inh,SARS PLP yeast,Pf growth 96h
COC(=O)c1cc(Cc2ccc(N)c(C(=O)OC)c2)ccc1N,.,-2.9%,-11.9%,72.9%
COc1cnc(-c2ccccn2)nc1Sc1cccc(Cl)c1,?,-3.9%,0.4%,1.47µM*
CCCCOC(=O)C1=C(C)NC(=O)NC1c1ccccc1 (configuration not stated),5.9%,5.1%,-2.5%,8.28µM*
O=C(Nc1cccc(C(=O)Nc2ccc(S(=O)(=O)O)c3cc(S(=O)(=O)O)cc(S(=O)(=O)O)c23)c1)Nc1cccc(C(=O)Nc2ccc(S(=O)(=O)O)c3cc(S(=O)(=O)O)cc(S(=O)(=O)O)c23)c1,.,-5.2%,.,.
CCCCn1nc2cc(C(=O)NC3CCc4ccccc43)ccc2c1OCC (configuration not stated),?,-3.5%,-17.4%,8.28µM*
NS(=O)(=O)c1ccc(CCNC(=O)c2ccc3nc4ccc(Cl)cc4c(=O)n3c2)cc1,11.7µM*,.,0.2%,6.2%
O=C(Nc1ccc(Cl)cc1)C1CCN(C(=O)NC2CCCCC2)CC1,-5.2%,10.7%,1.8%,5.9%
